Data reported in the supplement of paper PMC3334620.
In all, about 33,000 sequences were measured (“E-score (-0.5 to 0.5)”: median about -8e-05, highest 2% from about 0.23 on). The entries come from a sample that favours the highest values as a whole.

Molecular target: T1, Nrg2 (UniProt P38082)
T1 sequence: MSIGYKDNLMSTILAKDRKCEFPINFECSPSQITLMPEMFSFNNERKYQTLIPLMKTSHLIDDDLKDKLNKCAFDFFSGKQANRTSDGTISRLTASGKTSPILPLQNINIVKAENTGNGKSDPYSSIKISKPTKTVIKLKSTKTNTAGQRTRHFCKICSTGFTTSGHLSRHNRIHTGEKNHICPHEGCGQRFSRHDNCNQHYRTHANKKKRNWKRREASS
Test: PBM E-score (8-mer binding enrichment) (E-score (-0.5 to 0.5)); higher = stronger / more preferred TF binding
Conditions: protein concentration: 100 nM; construct: GST-full length
Procedure: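 Universal 'all 10-mer' protein binding microarrays (Agilent AMADID 015681) probed with GST-tagged S. cerevisiae TFs (full-length or DBD) made by in vitro transcription/translation (PURExpress), about 100-200 nM. Bound TF was detected with fluorescent anti-GST. Each ungapped 8-mer (which stands for itself and its reverse complement) is scored by the PBM enrichment score (E-score), a modified Wilcoxon-Mann-Whitney statistic from -0.5 to +0.5, computed with the Universal PBM Analysis Suite. Scale: above 0.35 generally sequence-specific binding.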

Sequence	PBM E-score
CCCGACCG	-0.0769
GACTGAGA	-0.102
GACAAAAC	0.274
AAGCGATT	-0.0219
AGATGGCA	0.0923
TATCTCAA	0.267
CAACTTAG	0.221
ACTGAACC	-0.111
ATAGAAGA	-0.158
AGACCCTC	0.0175
CGGGCCCA	-0.128
ACCAGAAG	-0.134
CAGAGACC	-0.212
GCCTGAGA	-0.0991
CCTGACTA	0.172
CGCGCGTC	0.262
AAGAAGCC	0.162
CAAGGGAG	-0.0764
AATCGGCG	0.0404
GTTTACTA	0.155
AGCGAACA	0.0707
GTACTACA	0.191
CCTCTCCA	-0.343
CCCTGACA	0.288
ATTATCGG	-0.142

Sequence	PBM E-score
GAATTATA	0.0673
GCCCCAGC	0.0519
CACTAAAA	0.256
CGGAGATA	0.0572
GAACTCGA	0.0868
AGTGCTAG	-0.0309
ACACTAGC	-0.00995
ATGCGCGC	0.23
ACCAGAAC	0.238
CGCCTAGC	-0.315
ACAGTAGA	0.138
ACGTTTCC	-0.16
AACAAGGT	0.0681
AGTAGTTG	0.253
GAAGAGAA	-0.0264
AGGGTTTA	0.235
GCATTGCC	-0.0164
ACTCGAGC	0.073
ACAAGAAC	0.262
ACTCGAGG	0.162
ATTGTGCG	-0.0707
CGCATTGC	0.148
GCAGTGGC	-0.173
CGTCACAA	0.0516
GAACAAAA	0.195

Sequence	PBM E-score
ATGATCTC	0.087
CCCTGCAA	0.162
CAATTGCC	-0.00722
CTCTCTCA	-0.0307
AACCCTGG	0.315
CACGGGGC	-0.0105
AAATTGTA	0.0349
ACTTTAAG	0.243
GTTATTAA	0.182
TAACTGCA	0.157
ATTTCCAC	0.255
AAGGGGAT	0.205
AGAAGTAC	-0.0369
CCCCACCC	0.162
CTTGCGAC	-0.142
AGCCGGAG	0.023
ATTAGTTC	0.158
ATGGACCC	0.206
AGAACGAA	0.179
TGCGCGCA	0.211
ATTTCCCG	0.264
GAAAATGA	-0.0055
CTAAACCC	-0.0134
CCCCTGAA	0.356
CGCAAAAA	0.141

Sequence	PBM E-score
ATTGTCGC	0.136
ACTCCTCA	-0.24
AGGGTTCA	0.281
GCCCCTGA	0.292
ATTTTCTC	0.106
ATACAGGA	-0.00019
GTTATAAA	0.0259
ATCCCCAT	0.124
CCCGATCG	-0.026
TAACGTCA	0.0193
ATGGAATC	0.267
GACTCCCA	-0.248
GATATACA	0.0803
CTTGCAAA	0.232
ACCCTGGC	0.338
AGATCAAA	0.0337
GGGGTCTA	0.203
CCGCCCCC	-0.406
GGTCGCGA	0.242
GGCAATTA	0.103
AACGCAGC	0.253
AGTATTTA	0.0065
CCGCGGTA	0.119
ACGGTCGC	-0.131
CGAGCTCA	0.108

Sequence	PBM E-score
AGTATATC	0.107
AAGCGCAA	0.147
CGAAAAGA	0.199
TATAAAAA	0.164
CCGCCCGG	-0.003
ACGGATTG	0.168
ATTAGTGA	0.114
TCGCAGAA	-0.114
GGGCGCCA	0.191
GCCGCAAC	0.192
CGGAGCAA	0.0265
ATCCCTTA	0.0558
AGCGTTAT	-0.0753
ATTAGTGC	0.23
CTTTAGTA	-0.00347
CCCTGTAA	0.294
GAATGATA	0.247
ATCTCTCA	0.236
ATCAGAAA	-0.042
CACGCAGC	-0.0258
AAGAAGGC	-0.197
TCTCTTAA	0.123
GCGAAACA	0.0688
CACAGACA	0.118
AACAATAT	0.266

Sequence	PBM E-score
TCCGTGCA	0.134
ATCTCAAT	0.0327
ATCCCTCG	0.0848
AAGAGGTA	0.0504
GAATATCA	0.0654
TAAGGACA	-0.0222
CGCACGAG	-0.0371
GCAACATA	0.0428
ACCCTAGT	-0.0371
AGGAACGG	0.0417
AGCGCGCG	0.274
AGGGACTC	-0.0325
ACCTATAT	0.236
ACTAGGAC	-0.00051
CAGGCCTG	0.115
TAGAGCGA	-0.079
AACGATTC	0.0537
CAGTACGA	0.206
CAGGGATG	0.211
CACCTCGA	0.256
AAAGTTGC	0.0327
CTTAGTTA	0.0769
ATATGGAT	0.247
ACGAGTAT	0.0482
CACGGATG	-0.149

Sequence	PBM E-score
AAGTGAGC	-0.0445
AACTGACT	-0.167
CTTTAATA	0.125
CCATGCAA	0.247
GGGCATAA	0.109
ACCCGCTG	-0.133
CAAATAGA	0.296
GTAACCAA	0.0617
AATCGCGG	0.162
ACCTTAGG	-0.191
ATTGAGAC	0.0341
AGAACAAA	0.208
AAAGGGTT	0.0608
AAATAGAG	-0.0562
GTGTATTA	0.233
GAGGTTTA	-0.00946
CCAACTAC	0.0973
CTACAATA	0.00041
GCGCTTCC	-0.0589
AGGGGTCG	0.0876
ATCCGATA	0.00821
CTCTGGTA	-0.0435
AATACTGC	0.068
ATTGCAAG	0.137
AAATTCGC	0.234

Sequence	PBM E-score
ACCCTGTA	0.347
GTATAAAC	0.156
GTATGACA	-0.0684
ACACCGAC	-0.151
CAGATGCA	-0.158
ATATATAT	0.107
CGAGATAG	0.0116
CTATGACA	-0.012
GATTAGAA	0.0967
AAGTCTAT	-0.0746
TATACAAA	0.148
CTAATATA	0.13
AATCCCTG	0.278
AGCGCGGC	0.0579
ATCTTTGC	0.133
GGCGCGAC	0.149
ACGAGGAC	-0.0285
GCCCTGGA	0.247
AGGCAAGG	-0.259
TGACGTAA	-0.175
AAGGGCAT	-0.139
CTATCAAG	0.0817
ATAAAAAG	0.257
CCTCGAGC	0.267
TTCGCGAA	0.22

Sequence	PBM E-score
ATATATGG	0.23
CATGGTCA	0.236
CCATGAGC	-0.047
AGGGAATA	0.245
CTCGATTC	0.15
CGAGTTAA	0.264
GGCTTCCA	-0.186
GAGATATC	0.282
AACGTTTC	-0.144
CATGGTAC	0.00349
GAGATACA	0.296
GCGCGATA	0.254
CGTCTTGC	0.0795
GAGTCAGC	-0.151
AAGACGGT	-0.161
ATTATTCG	0.295
CTGTTCGC	0.0452
CAGACAAC	0.178
ATATAACA	0.078
GCCGCGCA	-0.0674
AGTAGTTC	0.207
AAATTGCA	0.232
AATTTCCG	0.206
CGACATCA	0.0768
AATAGGAC	0.0448

Sequence	PBM E-score
ATATCTCC	0.251
ATACTGTC	0.256
TCCGGTAA	-0.0902
AAAAATTG	-0.095
GTCTTTCA	-0.177
CAACCCTC	0.0136
CATGAATC	0.115
CACCTGGG	-0.0933
AAACTAGG	-0.0197
CTAGGCAC	-0.162
GGCGAGAA	0.16
ACCCTGTC	0.201
CAATCGCC	0.00157
TCCTATAA	-0.0317
ACCTATAA	-0.112
AATCCTCC	-0.123
CACGCCTA	-0.227
GTCCCTGA	0.356
CTAATTGA	0.0446
ATCGAGGG	0.12
CAGGGACC	0.4
CAGGGGTA	0.166
CCCTGAGC	0.236
ACACAGGA	-0.0296
GGCATAGA	0.0809

Sequence	PBM E-score
CCTTCACC	-0.0756
ACGAACCA	0.235
AATGCGCA	0.296
AATCCCTC	-0.0866
AGGGTCTC	0.308
ATATCCGG	0.0451
TCAGCTGA	0.279
GGAAACAA	0.105
CATTCGAA	0.0948
ACTATTAA	0.175
AACGCGCA	0.0385
AAATCAGA	0.129
GGATAGTA	0.177
CCCCGCGG	0.0578
CGCCCCAG	0.0362
AACAATAG	-0.124
AGCGCGCT	0.187
GCTAACCA	-0.172
GTCTTGCA	0.0101
CTCATCAG	0.247
ATGTCCTC	0.0325
CTGTGCTC	0.0672
ATAGCCGG	-0.145
CTACAGGC	-0.0785
TCAATTCA	0.102

Sequence	PBM E-score
CCTCTTGA	0.0273
AACGAAAG	-0.0319
CAACAGGG	0.312
CAGCGCCG	-0.09
ACCGTTAC	-0.118
TAAATGCA	0.275
GTTTGTGA	-0.00935
AGCTCTGA	-0.199
ATATGGCA	0.00508
CGGGTCAA	-0.0478
AATGACGG	0.125
CTATCATA	0.125
ATTTATTA	0.273
AGGGTGCG	0.0103
ACCATCGC	0.139
CGTAGATA	-0.0208
GCGCGGTA	0.271
GTCCAGAC	-0.175
CGCTACAG	-0.103
CCTCGAAG	0.0341
GGCGCCAA	0.133
TGCCCACA	-0.0506
CTATCTCA	0.0251
ATTCCACG	0.0249
ACCCCTTA	0.178

Sequence	PBM E-score
AACGGCGA	0.303
ATTTCCCA	0.153
AACGCAGA	-0.0108
CTTCGGAC	0.0444
AGTTCTAG	-0.0512
AGTTAGGG	0.0307
GAATCAGA	0.23
GATCTCCA	0.0533
AATTTCGC	0.244
GCACTAAA	0.0452
GACAACTA	0.158
ACTTAGCT	-0.202
CGAACGGC	-0.0328
GAAGGGAC	0.159
ATTCGGGG	0.243
ACAGCGCA	0.00939
AAGAGAAG	-0.0556
CCGCGGGC	0.0924
AAAACTAT	0.0045
TGTTTGAA	-0.00474
TACCATCA	-0.169
ACTAGAGT	-0.204
AACCCTTG	0.194
CAAGTGTA	-0.0141
AGCGGTTG	-0.028

Sequence	PBM E-score
AAGGGTTA	0.076
ATAAGAAA	0.101
AGCGATCC	-0.129
TCCAGAAA	0.0185
CCGAACGC	0.0363
GCTTCGTA	-0.102
CAGATCAG	0.194
CCCCTGTA	0.144
GTAAGATA	0.0912
CCGCAGAC	-0.105
CCCTGCAG	0.26
CCGGGAAC	-0.00517
TGGGGACA	-0.187
GATCTTCA	0.0364
TATCCACA	0.131
GACTCGGA	-0.226
CTATACTA	0.111
AAATTATA	0.175
CATACTAG	0.248
ATATTAAT	0.286
